# Measurements: PubChem BioAssay AID504847 (National Center for Advancing Translational Sciences (NCATS), 2011)
# The whole screen tested about 400,000 compounds, of which about 3,700 (0.93%) were called active. Not shown: some 3% with an inconclusive outcome. The sample holds actives, similar compounds and a random draw of the others, so the mix is not that of the screen. The source holds several records for some structures; these can differ, active in one and inactive in another. A number with no mark means an inactive call. Calls come from the whole dose curve; as a rule, active = well fitted inhibition curve with a large enough effect; inconclusive = small, poorly fitted or top-dose-only effect, or another doubt; inactive = no such curve, though single readings can be large or run the other way.
# Target: Vitamin D3 receptor (Homo sapiens) (UniProt P11473)
# Test: Inhibitors of the vitamin D receptor (VDR): qHTS
# Conditions: VDR-SRC2-3 peptide fluorescence polarization, 2 h; max response, negative = inhibition: hits give low values
# Description: The vitamin D receptor (VDR) is a ligand-activated transcription factor and is partially responsible for the regulation of the endocrine system. This includes the transcriptional regulation of genes involved in the production of the parathyroid hormone (PTH) and the regulation of the blood calcium level. High levels of PHT can cause hypercalcemia in the case of primary and tertiary hyperparathyroidism. The VDR-mediated gene regulation, activated by its ligand 1,25-dihydroxyvitamin D3 (1,25-(OH)2D3), is governed by the recruitment of coactivators. Our hypothesis is that small molecules, with the ability to inhibit the interaction between VDR and certain coactivators, are able to selectively modulate VDR-mediated transcription. Our long term objective is the application these VDR-coactivator inhibitors to study the role of VDR-coactivator binding for specific VDR regulated genes. Ultimately, these molecules can be developed into new treatments for hypercalcemic hyperparathyroidism. No small molecule or non-peptide inhibitors are known for the VDR-coactivator interaction.
# In a collaboration between the University of Wisconsin, Milwaukee and the NIH Chemical Genomics Center (NCGC) a HTS-compatible enzymatic assay was developed. The assay uses fluorescence polarization as its read-out to measure the inhibition between VDR and coregulator peptide SRC2-3 exerted by small molecules. This assay was used to screen the NIH Molecular Libraries Small Molecule Repository (MLSMR).
# NIH Chemical Genomics Center [NCGC]
# NIH Molecular Libraries Probe Centers Network [MLPCN]
# Assay Submitter (PI): Alexander Arnold, University of Wilwaukee
# Both solutions are kept at 4 deg C and protected from light and dispensed using a Kalypsys dispenser. Then 23nl of compounds and controls are added with Kalypsys pintool. […] Plate is centrifuged at 1000 RPM for 15 seconds to remove any residual bubbles. The plate is then incubate at ambient room temperature for 2 hours.
# % is set by controls: 0 for no effect and ±100 for the full control effect; potency is the fitted concentration of half-maximal effect.
# Sequence of Vitamin D3 receptor (Homo sapiens) (P11473 whole entry, looked up): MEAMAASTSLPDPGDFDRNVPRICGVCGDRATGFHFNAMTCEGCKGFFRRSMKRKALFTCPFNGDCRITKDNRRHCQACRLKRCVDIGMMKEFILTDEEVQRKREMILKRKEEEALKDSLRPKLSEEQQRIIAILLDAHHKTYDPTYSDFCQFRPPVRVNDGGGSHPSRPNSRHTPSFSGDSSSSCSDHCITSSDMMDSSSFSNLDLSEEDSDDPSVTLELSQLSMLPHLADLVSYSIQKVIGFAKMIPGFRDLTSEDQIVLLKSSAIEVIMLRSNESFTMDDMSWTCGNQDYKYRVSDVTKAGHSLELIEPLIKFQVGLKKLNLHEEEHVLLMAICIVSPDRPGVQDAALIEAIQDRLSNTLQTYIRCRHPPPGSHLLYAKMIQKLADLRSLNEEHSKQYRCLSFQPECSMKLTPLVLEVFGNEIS
Compound,"max response, negative = inhibition [%]",Potency
CN(Cc1ccco1)c1cc(-c2ccccc2C(F)(F)F)ncn1,,39.8 µM (active)
CCC1CN(S(=O)(=O)c2cc(-c3cc(C)no3)ccc2C)c2cc(C)ccc2O1 (stereo not given),10.7,
COc1ccc(C2C(=O)N(C3CCCCC3)CC(=O)N2Cc2ccccc2Cl)cc1OC (stereo not given),5.49,
O=C(c1cc(-c2ccc(F)cc2)on1)N1CCN(c2ccc(F)cc2)CC1,-26.1,70.8 µM (active)
COc1ccc(NS(=O)(=O)c2ccc(N3CCOCC3)c(NC(=O)/C=C/C(=O)O)c2)cc1,1.49,
CCC(C)NC(=O)Cn1c(=O)n(-c2ccc(Cl)cc2)c(=O)c2c3c(sc21)CCCC3 (stereo not given),7.47,
CCCN1CCN(CCCNC(=O)c2cnn(-c3ccc(C)cc3)c2-n2cccc2)CC1,13.2,
O=c1[nH]c(/C=C\c2cccc(C(F)(F)F)c2)nc(O)c1[N+](=O)[O-],,44.7 µM (active)
Cc1cccc(C(=O)N2CCc3cc(CNC(=O)Cc4ccc(F)cc4)ccc32)c1,6.68,
O=C(c1csnn1)N1CCC2(CC1)CN(c1ncccn1)C2,-1.15,
O=c1cc(O)c(-c2cccc(C(F)(F)F)c2)c(Cl)[nH]1,13.8,
Cc1nnc(NC(=O)C(c2ccccc2)c2ccccc2)s1,13.7,
Clc1cccc(-c2nc3nc4ccccc4nc3n2Cc2ccco2)c1,4.83,
Cc1cccc(NC(=O)C2CCCN2S(=O)(=O)c2cccc3nsnc23)c1C (stereo not given),-10.9,
COc1cccc(-c2nnc3n(CCc4ccccc4)c(=O)c4ccccc4n23)c1O,17.6,
Cc1cc(C(=O)COC(=O)CCCN2C(=O)c3ccccc3C2=O)c(C)n1C,11.4,
CN(C)c1nccc(NCc2ccccc2)c1C#N,28.6,
CC1CCN(C(=S)c2cccc(O)c2)CC1,-26.6,
Cc1cn([C@H]2CC(F)[C@@H](CO)O2)c(=O)[nH]c1=O (stereo not given in full),-2.1,
CCc1c(C)sc(NC(=O)C2c3ccccc3Oc3ccccc32)c1C(=O)OC(C)C,-13.1,
CC(=O)OCC(=O)[C@@]1(O)CCC2C3CCC4=CC(=O)CC[C@]4(C)C3C(=O)C[C@]21C (stereo not given in full),-10.5,
CC(C)c1ccc(C2C(C#N)=C(N)Oc3c2oc(CO)cc3=O)cc1 (stereo not given),-3.81,

Compound,"max response, negative = inhibition [%]",Potency
CCOC(=O)c1ccc(-c2ccc(/C=C(\C#N)C(=O)Nc3ccc(OCC)cc3)o2)cc1,-4.51,
CCOC(=O)C1CCCN(C(=O)CN(c2ccc(OC)cc2)S(=O)(=O)c2c(C)noc2C)C1 (stereo not given),-22.5,
CC1=C(c2ccc(F)cc2)S(=O)(=O)N=C1N1CCC(C(=O)NCCc2ccccc2C)CC1,9.29,
Nc1ccccc1SC(C[N+](=O)[O-])c1ccccc1 (stereo not given),,3.55 µM (active)
CCOC(=O)c1c(C)[nH]c(CCC(=O)NCCCN2CCN(c3cc(C)ccc3C)CC2)c1C,1.52,
COc1ccc(CS(=O)/C(Cl)=C(/Cl)C(=O)Nc2ccc(OC)nc2)cc1 (stereo not given),,20 µM (active)
FCOC(C(F)(F)F)C(F)(F)F,1.95,
Nc1scc[n+]1Cc1cccc2cccnc12,4.69,
CC(CNC(=O)Cn1cnc2c(OCc3ccccc3)ncnc21)c1ccccc1 (stereo not given),-7.14,
COCCn1c(=O)c(-c2ccccc2)nc2cnc(N3CCOCC3)nc21,8.94,
COc1ccc(C2CC(=O)N(Cc3ccccc3C)c3c2c(C)nn3-c2nc(C)cc(C)n2)c(OC)c1 (stereo not given),5.38,
Cc1c(-c2nsc(NC(=O)c3cccc(Cl)c3)n2)nnn1-c1ccccc1C(F)(F)F,1.99,
CC(C)(C)NC(=O)NC(=O)COC(=O)C1c2ccccc2Oc2ccccc21,-16.6,
COc1cc(OC)c2c(c1Cl)OC1(C2=O)C(O)=CC(=O)CC1C (stereo not given),1.06,
COc1ccc(S(=O)(=O)NCc2cccn2Cc2cccc(C)c2)cc1,-9.31,
C=C(C(C)=O)C(O)c1ccc([N+](=O)[O-])cc1 (stereo not given),,50.1 µM (active)
COc1ccc(Cn2c(=O)[nH]c3cc(C(=O)N4CCN(C(=O)c5ccco5)CC4)ccc3c2=O)cc1,-6.06,
COc1cc(/C=C2/C(=O)NN(c3cccc(Cl)c3)C2=O)cc(Br)c1O,,22.4 µM (active)
COc1ccccc1-c1noc(CSc2nnc(-c3ccccc3)n2-c2ccc(C)c(C)c2)n1,5.39,
Cc1cccc(N2C(=O)c3ccc(C(=O)Nc4cccc(C(=O)O)c4)cc3C2=O)c1,13.1,
Cc1ccc(C)c(NC(=S)NNC(=S)Nc2ccc(C(C)C)cc2)c1,,35.5 µM (active)
CC(=O)N1CCN(C(=O)c2cc(-c3ccc(C)o3)nc3ccccc23)CC1,-3.82,
